Measurements as given in PubChem BioAssay (NCATS).
Several values for one entry are separate records, joined by “and”; a condition that tells them apart may be missing. Identical values can stand only once. Inconclusive results are not listed. Activity calls are given as the source filed them. Unless noted, the call rests on the fitted dose curve; in most records, active means well fitted curve in either direction with a large enough effect (not every such curve was filed as active); inconclusive means small, poorly fitted or top-dose-only effect, or another doubt; inactive means flat fitted curve, though single readings scatter.

Legend:
[1] = biological target: Lysosomal acid glucosylceramidase (Homo sapiens) (UniProt P04062); experiment: Glucocerebrosidase-p2 (AID 348; in the data active means potency below about 10 µM; further: potency means the concentration at half of the fitted maximal effect); conditions: purified GBA, blue fluorogenic substrate, 40 min
How it was run: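 Compounds titrated from 0.6 nM upwards against 0.2 nM enzyme in pH 5.9 citric acid/KH2PO4, taurocholate, tween-20; blue fluorogenic substrate 80 uM, 40 min room temperature, stopped and read Ex 365/Em 440 for AC50.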

[2] = AP1 Signaling Pathway (AID 357); conditions: ME-180 AP-1-bla reporter, EGF-induced, beta-lactamase ratio, 5 h; at 7.69 µM (top of the series) unless noted; further: on the % scale 0 is the no-effect control and ±100 the full control effect
How it was run: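 AP-1-bla ME-180 cells with beta-lactamase reporter under AP-1 response element, stimulated with EC50 EGF; compounds titrated, 5 hours at 37 degrees Celsius. CCF4 read at 460/530 nm ratio; positive and negative modulators judged by AC50.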

[3] = NFAT Signaling Pathway (AID 444); conditions: Jurkat NFAT-bla M1, carbachol, beta-lactamase ratio, 5 h; at 7.69 µM (top of the series) unless noted;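 further: carbachol stimulus at about its EC50 of 1 µM final; on the % scale 0 is the no-effect control and ±100 the full control effect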
How it was run: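 Jurkat cells with NFAT-driven β-lactamase reporter and co-expressed M1 receptor, stimulated with carbachol (final 1 uM, ~EC50), compound titration, 5 h at 37 °C. CCF4 loaded 1 h at RT; 460/530 nm ratio gave %activity and AC50.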

[4] = Stat Signaling Pathway (AID 446); conditions: ME-180 (cervical carcinoma) SIE beta-lactamase reporter, IL-6 stimulated, 5 h; at 7.69 µM (top of the series) unless noted;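 further: ME-180 cervical cancer cells given 40 pM IL-6 alongside compound; SIE-controlled beta-lactamase reporter measured as 460/530 nm FRET emission ratio; on the % scale 0 is the no-effect control and ±100 the full control effect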
How it was run: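 IL-6/STAT signaling read in ME-180 cells via an SIE beta-lactamase reporter. Stimulus was 40 pM IL-6 (its AC50) for 5 hrs, so both activation and inhibition register.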

[5] = biological target: Glucocorticoid receptor (Homo sapiens) (UniProt P04150); experiment: GR-GFP Redistribution (AID 450;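 active means compounds whose dose series gives a full or clear partial fitted curve of increased nuclear translocation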; further: potency means the concentration at half of the fitted maximal effect); conditions: U2OS GR-GFP nuclear translocation, laser cytometry, 2 h
[6] = biological target: Glucocorticoid receptor (Homo sapiens) (UniProt P04150); experiment: GR-EFC Redistribution (AID 451; calls by dose curve; further: potency means the concentration at half of the fitted maximal effect); conditions: CHO-K1 GR-EFC translocation, beta-gal luminescence, 2 h
How it was run: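 CHO-K1 cells expressing nuclear EA and GR-ED fragments of b-gal; compounds titrated up to 46 uM final, 2 h at 37 C. GR nuclear translocation read as complemented b-gal luminescence after 1 h RT detection.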

[7] = biological target: Mitogen-activated protein kinase 10 (Mus musculus) (UniProt Q61831); experiment: JNK3 AlphaScreen Assay (AID 530); conditions: JNK3 lysate, c-Jun phosphorylation; series mostly up to 11.4 µM;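 further: kinase came from lysate of stimulated human HepG2 cells; signal reports phosphorylation of biotinylated GST-cJun 1-79 at Ser73 with 10 µM ATP; on the % scale 0 is the no-effect control and ±100 the full control effect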
How it was run: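 Pre-activated (IL-1β/TNFα) JNK3 in HepG2 lysates phosphorylates biotin-GST-cJun(1-79), 10 uM ATP; anti-phospho-cJun(Ser73) AlphaScreen read at room temperature, pH 7.6 Tris buffer. Compounds pre-incubated 15 min as titrations.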

[8] = biological target: 3',5'-cyclic-AMP phosphodiesterase 4B (Homo sapiens) (UniProt Q07343); experiment: qHTS Assay for Inhibitors of PDE-IV (AID 607; active means well fitted activation curve with a large enough effect in the main read-out, with a control signal flat, not every such curve was filed as active; further: % of control where 0% means no effect); conditions: HEK293 ACTOne CNG channel cells, membrane potential fluorescence; series mostly up to 22.9 µM
How it was run: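 Live HEK293 cells with a modified cyclic nucleotide-gated (CNG) channel report intracellular cAMP via membrane-potential dye fluorescence (ex 535/em 590 nm). Endogenous PDE-IV was targeted. Compounds were tested at up to 22.9 uM final; RO 20-1724 100 uM served as control.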

Chain of 3',5'-cyclic-AMP phosphodiesterase 4B (Homo sapiens) (Q07343 whole entry, looked up): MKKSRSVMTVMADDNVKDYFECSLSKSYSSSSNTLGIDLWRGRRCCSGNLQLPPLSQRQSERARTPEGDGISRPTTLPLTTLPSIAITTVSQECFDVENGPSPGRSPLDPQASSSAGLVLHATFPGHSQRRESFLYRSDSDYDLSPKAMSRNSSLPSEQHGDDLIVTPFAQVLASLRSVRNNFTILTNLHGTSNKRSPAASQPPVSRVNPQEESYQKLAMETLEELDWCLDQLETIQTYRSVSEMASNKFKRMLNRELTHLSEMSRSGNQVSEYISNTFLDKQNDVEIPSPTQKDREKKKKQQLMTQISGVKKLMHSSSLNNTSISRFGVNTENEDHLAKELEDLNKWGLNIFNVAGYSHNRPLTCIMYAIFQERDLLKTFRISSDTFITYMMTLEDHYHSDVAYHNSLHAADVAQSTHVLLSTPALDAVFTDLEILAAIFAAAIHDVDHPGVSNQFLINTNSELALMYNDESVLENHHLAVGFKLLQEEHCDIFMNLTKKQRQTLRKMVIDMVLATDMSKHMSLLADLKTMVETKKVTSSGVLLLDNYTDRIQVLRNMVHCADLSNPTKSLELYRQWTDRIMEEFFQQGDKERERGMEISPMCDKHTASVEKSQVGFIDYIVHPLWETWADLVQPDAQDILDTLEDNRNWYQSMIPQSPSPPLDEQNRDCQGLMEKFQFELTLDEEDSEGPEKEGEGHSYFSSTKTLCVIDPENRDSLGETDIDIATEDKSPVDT
Chain of Glucocorticoid receptor (Homo sapiens) (P04150 whole entry, looked up, the tested form may be a part): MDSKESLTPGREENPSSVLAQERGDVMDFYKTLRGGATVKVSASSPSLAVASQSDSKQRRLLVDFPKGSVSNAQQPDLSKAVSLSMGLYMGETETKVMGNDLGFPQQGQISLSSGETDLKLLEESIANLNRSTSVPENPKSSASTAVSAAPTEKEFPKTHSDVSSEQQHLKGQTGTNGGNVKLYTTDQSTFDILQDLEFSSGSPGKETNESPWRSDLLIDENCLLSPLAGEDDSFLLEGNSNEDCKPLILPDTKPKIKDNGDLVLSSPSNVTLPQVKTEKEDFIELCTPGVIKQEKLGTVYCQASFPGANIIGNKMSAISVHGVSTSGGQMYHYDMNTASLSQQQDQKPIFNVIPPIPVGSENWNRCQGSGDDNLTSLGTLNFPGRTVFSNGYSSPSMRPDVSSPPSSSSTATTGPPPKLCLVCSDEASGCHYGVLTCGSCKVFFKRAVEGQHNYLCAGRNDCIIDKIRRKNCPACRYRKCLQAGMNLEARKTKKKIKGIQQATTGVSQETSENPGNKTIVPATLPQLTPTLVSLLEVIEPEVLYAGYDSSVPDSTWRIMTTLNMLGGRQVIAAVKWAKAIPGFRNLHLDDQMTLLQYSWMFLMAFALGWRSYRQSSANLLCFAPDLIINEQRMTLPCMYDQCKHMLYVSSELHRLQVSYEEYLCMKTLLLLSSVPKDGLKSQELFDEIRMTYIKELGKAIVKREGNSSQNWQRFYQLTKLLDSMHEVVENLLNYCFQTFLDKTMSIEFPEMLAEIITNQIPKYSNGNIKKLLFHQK
Chain of Lysosomal acid glucosylceramidase (Homo sapiens) (P04062 whole entry, looked up): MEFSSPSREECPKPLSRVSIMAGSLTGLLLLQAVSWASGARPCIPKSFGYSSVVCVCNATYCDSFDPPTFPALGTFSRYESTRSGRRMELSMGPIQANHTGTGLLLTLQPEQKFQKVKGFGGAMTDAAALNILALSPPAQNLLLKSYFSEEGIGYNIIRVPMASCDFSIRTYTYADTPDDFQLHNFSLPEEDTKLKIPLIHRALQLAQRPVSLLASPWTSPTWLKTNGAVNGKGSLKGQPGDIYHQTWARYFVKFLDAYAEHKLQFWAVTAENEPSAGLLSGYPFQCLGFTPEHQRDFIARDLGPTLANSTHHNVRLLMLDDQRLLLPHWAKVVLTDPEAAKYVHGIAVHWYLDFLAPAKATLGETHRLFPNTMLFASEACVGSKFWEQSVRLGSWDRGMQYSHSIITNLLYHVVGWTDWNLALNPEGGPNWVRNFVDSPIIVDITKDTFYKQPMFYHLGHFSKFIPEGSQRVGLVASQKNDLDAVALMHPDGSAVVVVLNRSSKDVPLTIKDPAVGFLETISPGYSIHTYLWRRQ

O=C(O)[C@H](Cc1ccccc1)N1C(=O)c2ccccc2C1=O
inactive: Potency [1] > 11.4 µM | activity change, negative = inhibition [2] -3.82% | activity change, negative = inhibition [3] 16.6% | activity, negative = inhibition [4] -2.52% | Potency [5] > 46 µM | Potency [6] > 9.22 µM | Potency [7] | Potency [8]

C#CCOC(=O)[C@H](N)CC(N)=O
inactive: Potency [1] > 11.4 µM | activity change, negative = inhibition [2] 0.665% | activity change, negative = inhibition [3] 13.9% | activity, negative = inhibition [4] -0.998% | Potency [5] > 46 µM | Potency [6] > 9.22 µM | Potency [7] | Potency [8]

Cc1nc2ccccc2nc1N1CCCC1
inactive: Potency [1] > 11.4 µM | activity change, negative = inhibition [2] 2.88% | activity change, negative = inhibition [3] 0.00129% | activity, negative = inhibition [4] 3.44% | Potency [5] > 46 µM | Potency [6] > 9.22 µM | Potency [7] | Potency [8]

CC1=NNC(=S)NCCCN2CCN(CCCNC(=S)NN=C(C)C=NNC(=S)NCCCN3CCN(CCCNC(=S)NN=C1)CC3)CC2
inactive: Potency [1] > 11.4 µM | activity change, negative = inhibition [2] 4.7% | activity change, negative = inhibition [3] 5.96% | activity, negative = inhibition [4] -0.247% | Potency [5] > 46 µM | Potency [6] > 9.22 µM | Potency [7] | Potency [8]

CC(=O)[C@@]1(N=Nc2ccc(S(N)(=O)=O)cc2)CCOC1=O
inactive: Potency [1] > 11.4 µM | activity change, negative = inhibition [2] -8.54% | activity change, negative = inhibition [3] 5.28% | activity, negative = inhibition [4] 6.55% | Potency [5] > 46 µM | Potency [6] > 9.22 µM | Potency [7] | Potency [8]

NC(=O)NOC[C@@H]1NC(=O)NC1=O
inactive: Potency [1] > 11.4 µM | activity change, negative = inhibition [2] 0.037% | activity change, negative = inhibition [3] 8.44% | activity, negative = inhibition [4] 9.07% | Potency [5] > 46 µM | Potency [6] > 9.22 µM | Potency [7] | Potency [8]

CC(=O)O[C@H]1CC[C@]2(C)C(=CC[C@H]3[C@H]4C[C@H]5O[C@]6(CC[C@H](C)CN6)[C@H](C)[C@@H]5[C@]4(C)CC[C@@H]32)C1
inactive: Potency [1] > 11.4 µM | activity change, negative = inhibition [2] 13.4% | activity change, negative = inhibition [3] 0.916% | activity, negative = inhibition [4] 3.85% | Potency [5] > 46 µM | Potency [6] > 9.22 µM | Potency [7] | Potency [8]

Cc1cccc2cc3ccc4ccccc4c3cc12
inactive: Potency [1] > 11.4 µM | activity change, negative = inhibition [2] -0.591% | activity change, negative = inhibition [3] -3.47% | activity, negative = inhibition [4] 19.6% | Potency [5] > 46 µM | Potency [6] > 9.22 µM | Potency [7] | Potency [8]

N[C@@]1(C(=O)O)CCC[C@@H]1C(=O)O
inactive: Potency [1] > 11.4 µM | activity change, negative = inhibition [2] 6.92% | activity change, negative = inhibition [3] 10.2% | activity, negative = inhibition [4] 9.09% | Potency [5] > 46 µM | Potency [6] > 9.22 µM | Potency [7] | Potency [8]

CC(C)=C[C@H]1[C@@H](COC(=O)c2cc3c(cc2Cl)OCO3)C1(C)C
inactive: Potency [1] > 11.4 µM | activity change, negative = inhibition [2] 9.62% | activity change, negative = inhibition [3] 1.43% | activity, negative = inhibition [4] 13.6% | Potency [5] > 46 µM | Potency [6] > 9.22 µM | Potency [7] | Potency [8]

O=C(O)CSCc1cccc2ccccc12
inactive: Potency [1] > 11.4 µM | activity change, negative = inhibition [2] -0.864% | activity change, negative = inhibition [3] 16.3% | activity, negative = inhibition [4] 2.65% | Potency [5] > 46 µM | Potency [6] > 9.22 µM | Potency [7] | Potency [8]

N=C(N)SCCc1ccccn1
inactive: Potency [1] > 11.4 µM | activity change, negative = inhibition [2] -8.38% and 0.949% | activity change, negative = inhibition [3] 3.85% and 12.3% | activity, negative = inhibition [4] -5.15% and -3.19% | Potency [5] > 46 µM | Potency [6] > 9.22 µM | Potency [7] | Potency [8]

Cc1c(-c2nc(N)nc(C3CC3)c2C)nc(N)nc1C1CC1
inactive: Potency [1] > 11.4 µM | activity change, negative = inhibition [2] 2.87% | activity change, negative = inhibition [3] 4.67% | activity, negative = inhibition [4] 5.17% | Potency [5] > 46 µM | Potency [6] > 9.22 µM | Potency [7] | Potency [8]

C/C(=N/NC(=O)c1ccncc1)c1ccccc1Cl
inactive: Potency [1] > 11.4 µM | activity change, negative = inhibition [2] 12.5% | activity change, negative = inhibition [3] 8.3% | activity, negative = inhibition [4] -2.05% | Potency [5] > 46 µM | Potency [6] > 9.22 µM | Potency [7] | Potency [8]

O=C(O)CCN1C(=S)CSC1=S
inactive: Potency [1] > 11.4 µM | activity change, negative = inhibition [2] -2.79% | activity change, negative = inhibition [3] 8.02% | activity, negative = inhibition [4] 10.1% | Potency [5] > 46 µM | Potency [6] > 9.22 µM | Potency [7] | Potency [8]

O=C(O)CCNCC(=O)O
inactive: Potency [1] > 11.4 µM | activity change, negative = inhibition [2] 2.01% | activity change, negative = inhibition [3] 0.769% | activity, negative = inhibition [4] -2.35% | Potency [5] > 46 µM | Potency [6] > 9.22 µM | Potency [7] | Potency [8]

O=C(O)Cc1c[nH]c2ccc(F)cc12
inactive: Potency [1] > 11.4 µM | activity change, negative = inhibition [2] 0.0381% | activity change, negative = inhibition [3] 24.2% | activity, negative = inhibition [4] 5.52% | Potency [5] > 46 µM | Potency [6] > 9.22 µM | Potency [7] | Potency [8]
